{"source": "PubChem BioAssay (EPA / NIEHS)", "key": {"[1]": {"system": "Sodium/Iodide Symporter (NIS), SLC5A5 (gene 6528)", "test": "CPHEA_Stoker_NIS_Inhibition_RAIU: CPHEA's Radioactive Iodide Uptake (RAIU) Assay for Sodium/Iodide Symporter (NIS) Inhibition, Stoker and Laws Labs (AID 2283841)", "in_short": "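HEK293T cells stably expressing human NIS (hNIS-HEK293T-EPA) were exposed to test chemicals at 0.001–100uM (0.5% final DMSO) with 125I at a final 329pM in HBSS/10mM HEPES pH 7.4. After 2 hours at room temperature and ice-cold washes, intracellular 125I was counted as CPM and normalized to DMSO wells.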"}, "[2]": {"molecular_target": "frog Thyroid hormone Receptor alpha (TRa), thra-a (gene 397942) (UniProt P15204)", "sequence (P15204 whole entry, looked up, the tested form may be a part)": "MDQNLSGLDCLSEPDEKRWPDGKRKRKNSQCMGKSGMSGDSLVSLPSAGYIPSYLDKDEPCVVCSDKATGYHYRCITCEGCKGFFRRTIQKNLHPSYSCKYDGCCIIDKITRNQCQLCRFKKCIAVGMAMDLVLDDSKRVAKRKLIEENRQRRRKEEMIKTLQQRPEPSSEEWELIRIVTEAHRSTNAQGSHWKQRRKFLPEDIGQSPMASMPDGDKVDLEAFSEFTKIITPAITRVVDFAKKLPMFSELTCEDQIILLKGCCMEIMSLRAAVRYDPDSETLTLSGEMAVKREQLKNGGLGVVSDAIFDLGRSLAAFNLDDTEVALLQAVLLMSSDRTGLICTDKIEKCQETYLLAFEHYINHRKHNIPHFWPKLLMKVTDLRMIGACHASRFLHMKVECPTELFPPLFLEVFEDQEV", "test": "ATG_frTRa_XSP2: Attagene TRANS-FACTORIAL Multi-Species (XSP2) HepG2 Assay for frog Thyroid hormone Receptor alpha (TRa) (AID 2283839)", "in_short": "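Frog thyroid receptor alpha was tested as an exogenous NR-Gal4 fusion in transiently transfected HepG2 cells. After 24 h chemical treatment, reporter mRNA induction was quantified by RT-PCR and capillary electrophoresis, with gain-of-signal analysed relative to DMSO.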"}, "[3]": {"molecular_target": "human Thyroid hormone Receptor beta (TRb), THRB (gene 7068) (UniProt P10828)", "sequence (P10828 whole entry, looked up, the tested form may be a part)": "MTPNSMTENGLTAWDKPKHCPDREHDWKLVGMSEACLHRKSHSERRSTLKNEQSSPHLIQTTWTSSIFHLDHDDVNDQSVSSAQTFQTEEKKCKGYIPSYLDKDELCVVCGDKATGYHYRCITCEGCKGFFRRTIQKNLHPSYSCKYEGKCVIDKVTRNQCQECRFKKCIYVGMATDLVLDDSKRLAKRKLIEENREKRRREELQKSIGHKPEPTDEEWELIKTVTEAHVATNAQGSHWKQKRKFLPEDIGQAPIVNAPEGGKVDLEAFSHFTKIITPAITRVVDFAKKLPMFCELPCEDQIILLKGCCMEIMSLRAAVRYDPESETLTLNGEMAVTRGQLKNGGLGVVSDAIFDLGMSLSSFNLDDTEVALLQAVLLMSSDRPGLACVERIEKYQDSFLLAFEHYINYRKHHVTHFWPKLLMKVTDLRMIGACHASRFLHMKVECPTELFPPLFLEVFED", "test": "ATG_hTRb_XSP2: Attagene TRANS-FACTORIAL Multi-Species (XSP2) HepG2 Assay for human Thyroid hormone Receptor beta (TRb) (AID 2283840);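 note: actives raise reporter mRNA so potency reflects agonist-like gain of signal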", "in_short": "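In this cell-based multiplex, HepG2 liver cells carrying transfected GAL4-UAS reporter constructs are exposed to chemical for 24 hours, then reporter transcripts are measured by RT-PCR with capillary electrophoresis, scored as gain of signal against DMSO.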"}, "[4]": {"test": "CEETOX_H295R_11DCORT_noMTC: CeeTox H295R High-throughput Steroidogenesis Assay for 11-Deoxycortisol (11DCORT), maximum tolerated concentration (MTC) filtered results only (AID 2283911; active = hit-call score of the fitted dose curve at least 0.9, where 1 is the maximum; inactive = score below 0.9)", "settings": "actives raise or lower the signal", "in_short": "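Readout is 11-deoxycortisol in culture medium by reverse-phase HPLC with MS/MS, after 48 h chemical treatment of forskolin-primed H295R cells. Values are relative to DMSO and unfiltered for cytotoxicity.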"}, "[5]": {"test": "CEETOX_H295R_OHPREG_noMTC: CeeTox H295R High-throughput Steroidogenesis Assay for OH-Pregnenolone (OHPREG), maximum tolerated concentration (MTC) filtered results only (AID 2283912; active = hit-call score of the fitted dose curve at least 0.9, where 1 is the maximum; inactive = score below 0.9)", "settings": "actives raise or lower the signal", "in_short": "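Medium 17alpha-hydroxypregnenolone quantified by reverse-phase HPLC-MS/MS after 48 h chemical exposure of forskolin-prestimulated (10 uM, 48 h) H295R, 0.1% DMSO final. Fitting bidirectional relative to DMSO; no maximum-tolerated-concentration filtering applied.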"}, "[6]": {"test": "CEETOX_H295R_OHPROG_noMTC: CeeTox H295R High-throughput Steroidogenesis Assay for OH-Progesterone (OHPROG), maximum tolerated concentration (MTC) filtered results only (AID 2283914; active = hit-call score of the fitted dose curve at least 0.9, where 1 is the maximum; inactive = score below 0.9)", "settings": "actives raise or lower the signal", "in_short": "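After 48 h forskolin (10 uM) prestimulation, H295R adrenal cells received test chemical in 0.1% DMSO for 48 h. Medium 17alpha-hydroxyprogesterone was MTBE-extracted and measured by HPLC-MS/MS; gain or loss relative to DMSO, no MTT-based MTC filtering.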"}, "[7]": {"test": "CEETOX_H295R_ANDR_noMTC: CeeTox H295R High-throughput Steroidogenesis Assay for Androstenedione (ANDR), maximum tolerated concentration (MTC) filtered results only (AID 2283915; active = hit-call score of the fitted dose curve at least 0.9, where 1 is the maximum; inactive = score below 0.9)", "settings": "actives raise or lower the signal", "in_short": "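Androstenedione secreted into medium was measured by LC-MS/MS after MTBE extraction. Human adrenal H295R cells received 10 uM forskolin for 48 h before 48 h chemical exposure (0.1% DMSO). Gain or loss fitted against DMSO, including concentrations above the MTT-derived MTC.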"}, "[8]": {"test": "CEETOX_H295R_CORTISOL_noMTC: CeeTox H295R High-throughput Steroidogenesis Assay for Cortisol, maximum tolerated concentration (MTC) filtered results only (AID 2283916; active = hit-call score of the fitted dose curve at least 0.9, where 1 is the maximum; inactive = score below 0.9)", "settings": "actives raise or lower the signal", "in_short": "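Cortisol secretion measured by LC-MS/MS after 48 h chemical treatment (final 0.1% DMSO) of forskolin-primed (10 uM, 48 h) H295R cells; gain or loss fitted relative to DMSO, without maximum-tolerated-concentration filtering.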"}, "[9]": {"test": "CEETOX_H295R_CORTIC_noMTC: CeeTox H295R High-throughput Steroidogenesis Assay for Corticosterone (CORTIC), maximum tolerated concentration (MTC) filtered results only (AID 2283917; active = hit-call score of the fitted dose curve at least 0.9, where 1 is the maximum; inactive = score below 0.9)", "settings": "actives raise or lower the signal", "in_short": "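Human adrenal H295R cells were prestimulated 48 h with 10 uM forskolin, then exposed 48 h to chemical in 0.1% DMSO. Medium corticosterone was MTBE-extracted and quantified by HPLC-MS/MS; bidirectional fits versus DMSO, concentrations not MTC-filtered.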"}, "[10]": {"test": "CPHEA_Stoker_NIS_Cytotoxicity: Cytotoxicity Assessment for CPHEA's Radioactive Iodide Uptake (RAIU) Assay for Sodium/Iodide Symporter (NIS) Inhibition, Stoker and Laws Labs (AID 2283897)", "in_short": "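hNIS-HEK293T-EPA human kidney cells were exposed for 2 hours at room temperature to test chemicals (0.001–100uM, 0.5% final DMSO) in HEPES-buffered HBSS, pH 7.4. Viability was read as ATP content by luciferase bioluminescence, loss of signal versus DMSO.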"}}, "note": "Inconclusive results are not listed. Activity calls are given as the source filed them. Rule for the calls, unless noted: active = hit-call score of the fitted dose curve at least 0.9, where 1 is the maximum; inconclusive = response in the unintended direction; inactive = score below 0.9."}
{"smiles": "FC(F)(F)C(F)(F)C(F)(F)C(F)(F)CCI", "values": [{"measurement": "outcome", "setting": "[1]", "value": "inactive"}]}
{"smiles": "OCCCC(F)(F)C(F)(F)C(F)(F)C(F)(F)C(F)(F)C(F)(F)C(F)(F)F", "values": [{"measurement": "outcome", "setting": "[1]", "value": "inactive"}]}
{"smiles": "C#C[C@]1(O)CC[C@H]2[C@@H]3CCc4cc(OC)ccc4[C@H]3CC[C@@]21C", "values": [{"measurement": "outcome", "setting": "[2]", "value": "inactive"}, {"measurement": "AC50", "setting": "[3]", "value": "0.0262 µM (active)"}]}
{"smiles": "CCCCCCCOC(=O)c1ccccc1C(=O)OCCCCCCC", "values": [{"measurement": "outcome", "setting": "[4]", "value": "inactive"}, {"measurement": "outcome", "setting": "[5]", "value": "inactive"}, {"measurement": "outcome", "setting": "[6]", "value": "inactive"}, {"measurement": "outcome", "setting": "[7]", "value": "inactive"}, {"measurement": "outcome", "setting": "[8]", "value": "inactive"}, {"measurement": "outcome", "setting": "[9]", "value": "inactive"}]}
{"smiles": "OCC(F)(F)C(F)(F)C(F)(F)C(F)(F)C(F)(F)C(F)(F)F", "values": [{"measurement": "outcome", "setting": "[1]", "value": "inactive"}]}
{"smiles": "c1ccc(B(c2ccccc2)c2ccccc2)cc1", "values": [{"measurement": "outcome", "setting": "[2]", "value": "inactive"}, {"measurement": "outcome", "setting": "[3]", "value": "inactive"}]}
{"smiles": "O=C(O)C(F)(F)C(F)(F)C(F)(F)C(F)(F)C(F)(F)C(F)(F)C(F)(F)C(F)(F)Cl", "values": [{"measurement": "AC50", "setting": "[1]", "value": "33.6 µM (active)"}]}
{"smiles": "O=C(O)C(F)(F)C(F)(F)C(F)(F)C(F)(F)C(F)(F)C(F)(F)C(F)(F)C(F)(F)C(F)(F)C(F)F", "values": [{"measurement": "AC50", "setting": "[1]", "value": "21.7 µM (active)"}]}
{"smiles": "C=CC(=O)OCC(F)(F)C(F)(F)C(F)(F)C(F)(F)C(F)(F)C(F)(F)C(F)(F)F", "values": [{"measurement": "outcome", "setting": "[1]", "value": "inactive"}]}
{"smiles": "CCCCCCOC(=O)c1ccccc1O", "values": [{"measurement": "outcome", "setting": "[1]", "value": "inactive"}, {"measurement": "outcome", "setting": "[10]", "value": "inactive"}]}
{"smiles": "O=S(=O)(OCCOC(F)(F)F)C(F)(F)F", "values": [{"measurement": "outcome", "setting": "[1]", "value": "inactive"}]}
